This passage reports z-score and composite z-score results from PubChem BioAssay.

Active and inactive are the calls of the source.

One experiment can be described thus: E. coli DRC41 culture turbidity changes, primary screen, E. coli filamentation inducer project, strain DRC41, OD650, 48 h (AID 1152).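 Further: E. coli MC1000 strain DRC41 lacking acrAB efflux pump and sulA.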 To be noted: E. coli DRC41 (acrAB sulA), higher = more signal, called active from +8 up or from −8 down.
Turning to `CCN1C(=O)[C@H]2[C@H]3[C@H](O)[C@H](O)CC(=NOCC=C(C)CCC=C(C)C)[C@@H]3CC[C@H]2C1=O`, the z-score was -1.27 (inactive). As for `O=C1[C@H]2[C@H]3[C@H](O)[C@H](O)CC(=NOC[C@@H](O)COCc4ccco4)[C@@H]3CC[C@H]2C(=O)N1Cc1ccccc1`, the z-score is 0.119 (inactive).

In the case of `O=C1[C@H]2CCn3c(=O)n(-c4ccccc4)c(=O)n3[C@H]2[C@H](O)[C@@H]2O[C@H]12`, the z-score was -0.323 (inactive).

Take `CON=C[C@@H](OC)[C@H](C)C=CCC(=O)OC`: the z-score was -2.24 (inactive). Still for that read-out and setting: in the case of `CC(C)=CCCC(C)=CCON=C1C[C@@H](O)[C@@H](O)[C@@H]2[C@@H]3C(=O)N(Cc4ccc5c(c4)OCO5)C(=O)[C@@H]3CC[C@@H]12` it was 0.253 (inactive); in that of `CC(=O)OC[C@H]1O[C@H](CC=NO[C@@H](C)c2cc(-c3c(C)cc(C)cc3C)no2)C=C[C@@H]1OC(C)=O`, 0.11 (inactive); in that of `COc1ccc(-c2cnnc(CCCn3ccnc3-c3ccccc3)n2)cc1`, -0.249 (inactive). The same measure, in the same setting: for `O=C1C2=CC[C@H]3C(=O)N(c4ccc(F)cc4F)C(=O)[C@H]3[C@H]2[C@H](O)[C@@H]2O[C@H]12` the value was -0.138 (inactive). Still for that read-out and setting: for `COC(=O)CC=C[C@@H](C)[C@@H](C=NOC[C@@H](O)COCc1ccco1)OC` the value was 0.245 (inactive); for `COC(=O)[C@H](C)NC(=O)CCC1CC(OC(=O)NCc2cccc3ccccc23)CC2(CCCC(COC(=O)NCCCN3CCCC3=O)O2)O1` (some centres not stated), -3.55 (inactive). On to `CCOC(=O)[C@H](CC(C)C)NC(=O)CCC1CC(OC(=O)NCc2ccc3c(c2)OCO3)CC2(CCCC(COC(=O)NCCc3ccccc3OC)O2)O1` (some centres not stated), for which the z-score is -1.08 (inactive).

Turning to `CO[C@@H](C(C)C)[C@@H](C)C1OC(=O)CC1O` (some centres not stated), the z-score was 0.486 (inactive).

In the case of `Cc1ccc(C(C)C)n1C(=O)OC(C)(C)C`, the z-score is -0.241 (inactive).

As to `CCOC(=O)[C@H](Cc1ccccc1)NC(=O)CCC1CC(OC(=O)NCc2ccc3c(c2)OCO3)CC2(CCCC(COC(=O)NCCOc3ccccc3)O2)O1` (some centres not stated), the z-score was 0.0897 (inactive). Same read-out and setting: in the case of `CSCC[C@@H]1NC(=O)CC=C[C@@H](C)COC(=O)[C@H](C)COC1=O` it was 0.832 (inactive); in that of `CO[C@H]1COC(=O)CCC[C@H](C)[C@@H](OC)COC(=O)CC=C[C@@H]1C`, 0.0226 (inactive); in that of `CC(C)[C@@H](OCc1ccccc1)[C@H](C)C=NO[C@@H](C)c1cn([C@H](CO)Cc2ccccc2)nn1`, 0.502 (inactive). The same measure, in the same setting: in the case of `CCN1C(=O)[C@H]2[C@@H]3C(=CC[C@H]2C1=O)C(=O)[C@H]1O[C@H]1[C@H]3O` it was -1.08 (inactive); in that of `CC(C)=CCCC(C)=CCON=C1C[C@@H](O)[C@@H](O)[C@@H]2[C@@H]3C(=O)N(C4CCCCC4)C(=O)[C@@H]3CC[C@H]12`, 0.693 (inactive). The same measure, in the same setting: for `C=CC[C@@H]1C=C[C@H](ON=C[C@@H](NS(=O)(=O)c2ccc(C)cc2)[C@H](C)C=CCC(=O)OC)[C@@H](CO)O1` the value was 0.171 (inactive). Take `COC(=O)[C@H](C)NC(=O)CCC1CC(OC(=O)NCCc2ccc(F)cc2)CC2(CCCC(COC(=O)NCCOc3ccccc3)O2)O1` (some centres not stated): the z-score is -0.651 (inactive). Take `CO[C@@H]1COC(=O)[C@H](COCc2ccccc2)NC(=O)CC=C[C@@H](C)[C@H](OC)COC(=O)[C@@H](C)NC(=O)CC=C[C@H]1C`: the z-score is 0.52 (inactive). The same measure, in the same setting: for `CC(CCC(=O)OC[C@H]1O[C@H](C#Cc2ccccc2)C=C[C@@H]1Oc1ccc(C)cc1)=NOC[C@@H](C)[C@H](OCc1ccccc1)C(C)C` the value was -0.321 (inactive); for `COC(=O)[C@H](C)NC(=O)CC=C[C@@H](C)[C@@H]1C=C[C@H](O)[C@@H](CO)O1`, 0.645 (inactive); for `C=CC[C@@H]1C=C[C@H](ON=C(C)CCN2CCCc3nc(C)c(C)cc32)[C@@H](CO)O1`, 0.579 (inactive). With `O=C1C=C[C@@H](O)[C@@H]2[C@@H]3C(=O)N(Cc4ccccc4)C(=O)[C@@H]3CC[C@@H]12`, the z-score was 0.763 (inactive).

A further experiment is described as follows: small-molecule binders of probe aLefty1, primary screen, biochemical, small-molecule microarray, 635/667 nm fluorescence (AID 1153).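 Further: score merges spot fluorescence with signal-to-noise ratio from the scanned slide images.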 To be noted: higher = more signal.
With `CON=C(C)CCC(=O)OC[C@H]1O[C@H](C#Cc2ccccc2)C=C[C@@H]1Oc1ccc(C)cc1`, the composite z-score is -0.0141.

For `CC(C)(C)N1C(=O)[C@H]2[C@H]3[C@H](O)[C@H](O)CC(=NOC[C@@H](O)COCc4ccco4)[C@@H]3CC[C@H]2C1=O`, the composite z-score worked out at 0.211. Still for that read-out and setting: in the case of `CO[C@@H]1[C@H](O)CO[C@H]1C=Cc1ccccc1` it was -0.0559.

Take `CCN1C(=O)[C@H]2[C@H]3[C@H](O)[C@H](O)CC(=NOCC[C@@H]4C=C[C@H](OC(C)=O)[C@@H](COC(C)=O)O4)[C@@H]3CC[C@H]2C1=O`: the composite z-score is -0.125.

`CO[C@@H](C1CCCCC1)[C@@H](C)[C@H](OCc1cccc(Br)c1)[C@@H](C)CO` registered a composite z-score of -0.401. Still for that read-out and setting: in the case of `CCOC(=O)CCN1C(=O)[C@H]2[C@H]3[C@H](O)[C@H](O)CC(=NOCC(C)C)[C@@H]3CC[C@H]2C1=O` it was -0.0051. `CCOC(=O)CCN1C(=O)[C@H]2[C@H]3[C@H](O)[C@H](O)CC(=NO[C@@H]4O[C@H](CO)[C@@H](O)[C@H](O)[C@H]4O)[C@@H]3CC[C@H]2C1=O` came in with a composite z-score of 0.121.

Take `CO[C@H]1COC(=O)CC=C[C@@H](C)COC(=O)[C@H]2CCCN2C(=O)CC=C[C@H]1C`: the composite z-score is -0.217. On to `CCOC(=O)[C@H](Cc1ccccc1)NC(=O)CCC1CC(OC(=O)NCc2cccc3ccccc23)CC2(CCCC(COC(=O)NCCc3ccccc3OC)O2)O1` (some centres not stated), for which the composite z-score was -0.101. Still for that read-out and setting: for `Cc1ccc(S(=O)(=O)N[C@@H]2COC(=O)CC=C[C@@H](C)[C@H](NS(=O)(=O)c3ccc(C)cc3)COC(=O)[C@H](C)NC(=O)CC=C[C@H]2C)cc1` the value was -0.147; for `CCN1C(=O)[C@H]2[C@H]3[C@H](O)[C@H](O)CC(=NOCC=C(C)CCC=C(C)C)[C@@H]3CC[C@H]2C1=O`, -0.22. The same measure, in the same setting: in the case of `O=C1[C@H]2[C@H]3[C@H](O)[C@H](O)CC(=NOC[C@@H](O)COCc4ccco4)[C@@H]3CC[C@H]2C(=O)N1Cc1ccccc1` it was 0.185; in that of `O=C1[C@H]2CCn3c(=O)n(-c4ccccc4)c(=O)n3[C@H]2[C@H](O)[C@@H]2O[C@H]12`, -0.391. The same measure, in the same setting: in the case of `CON=C[C@@H](OC)[C@H](C)C=CCC(=O)OC` it was -0.316. For `CC(C)=CCCC(C)=CCON=C1C[C@@H](O)[C@@H](O)[C@@H]2[C@@H]3C(=O)N(Cc4ccc5c(c4)OCO5)C(=O)[C@@H]3CC[C@@H]12`, the composite z-score stood at 0.0315. On the same count and under the same terms, for `CC(=O)OC[C@H]1O[C@H](CC=NO[C@@H](C)c2cc(-c3c(C)cc(C)cc3C)no2)C=C[C@@H]1OC(C)=O` the value was -0.101. Same read-out and setting: for `COc1ccc(-c2cnnc(CCCn3ccnc3-c3ccccc3)n2)cc1` the value was -0.0576.

In the case of `O=C1C2=CC[C@H]3C(=O)N(c4ccc(F)cc4F)C(=O)[C@H]3[C@H]2[C@H](O)[C@@H]2O[C@H]12`, the composite z-score turned out to be 0.558. Still for that read-out and setting: for `COC(=O)CC=C[C@@H](C)[C@@H](C=NOC[C@@H](O)COCc1ccco1)OC` the value was -0.202; for `COC(=O)[C@H](C)NC(=O)CCC1CC(OC(=O)NCc2cccc3ccccc23)CC2(CCCC(COC(=O)NCCCN3CCCC3=O)O2)O1` (some centres not stated), 0.582; for `CCOC(=O)[C@H](CC(C)C)NC(=O)CCC1CC(OC(=O)NCc2ccc3c(c2)OCO3)CC2(CCCC(COC(=O)NCCc3ccccc3OC)O2)O1` (some centres not stated), 0.0437. Same read-out and setting: for `CO[C@@H](C(C)C)[C@@H](C)C1OC(=O)CC1O` (some centres not stated) the value was -0.278; for `Cc1ccc(C(C)C)n1C(=O)OC(C)(C)C`, -0.0934; for `CCOC(=O)[C@H](Cc1ccccc1)NC(=O)CCC1CC(OC(=O)NCc2ccc3c(c2)OCO3)CC2(CCCC(COC(=O)NCCOc3ccccc3)O2)O1` (some centres not stated), -0.239.

On to `CSCC[C@@H]1NC(=O)CC=C[C@@H](C)COC(=O)[C@H](C)COC1=O`, for which the composite z-score is -0.321. Still for that read-out and setting: for `CO[C@H]1COC(=O)CCC[C@H](C)[C@@H](OC)COC(=O)CC=C[C@@H]1C` the value was -0.17; for `CC(C)[C@@H](OCc1ccccc1)[C@H](C)C=NO[C@@H](C)c1cn([C@H](CO)Cc2ccccc2)nn1`, 0.086. In turn, `CCN1C(=O)[C@H]2[C@@H]3C(=CC[C@H]2C1=O)C(=O)[C@H]1O[C@H]1[C@H]3O` had a composite z-score of -0.214. The same measure, in the same setting: in the case of `CC(C)=CCCC(C)=CCON=C1C[C@@H](O)[C@@H](O)[C@@H]2[C@@H]3C(=O)N(C4CCCCC4)C(=O)[C@@H]3CC[C@H]12` it was -0.132. On the same count and under the same terms, in the case of `C=CC[C@@H]1C=C[C@H](ON=C[C@@H](NS(=O)(=O)c2ccc(C)cc2)[C@H](C)C=CCC(=O)OC)[C@@H](CO)O1` it was -0.191; in that of `COC(=O)[C@H](C)NC(=O)CCC1CC(OC(=O)NCCc2ccc(F)cc2)CC2(CCCC(COC(=O)NCCOc3ccccc3)O2)O1` (some centres not stated), 0.0169. The same measure, in the same setting: for `CO[C@@H]1COC(=O)[C@H](COCc2ccccc2)NC(=O)CC=C[C@@H](C)[C@H](OC)COC(=O)[C@@H](C)NC(=O)CC=C[C@H]1C` the value was -0.193.

In the case of `CC(CCC(=O)OC[C@H]1O[C@H](C#Cc2ccccc2)C=C[C@@H]1Oc1ccc(C)cc1)=NOC[C@@H](C)[C@H](OCc1ccccc1)C(C)C`, the composite z-score is -0.378. In turn, `COC(=O)[C@H](C)NC(=O)CC=C[C@@H](C)[C@@H]1C=C[C@H](O)[C@@H](CO)O1` registered a composite z-score of -0.269.

Regarding `C=CC[C@@H]1C=C[C@H](ON=C(C)CCN2CCCc3nc(C)c(C)cc32)[C@@H](CO)O1`, the composite z-score amounted to 0.97. Same read-out and setting: for `O=C1C=C[C@@H](O)[C@@H]2[C@@H]3C(=O)N(Cc4ccccc4)C(=O)[C@@H]3CC[C@@H]12` the value was -0.0145.
